# Source: the supplement of paper PMC6555819
# Test system: VDR:RXRa (NR concentration 270 nM, RXRa partner concentration 90 nM)
# Test: PBM binding z-score (relative to random genomic background probes); higher = stronger binding; sequences stand for … in GC…GCGATTGACAGCGTAGAATGAAGG
# Description: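 Protein-binding microarray (Agilent 4x180K custom design, double-stranded 60-nt probes: 5' GC cap, 34-nt variable region, 24-nt constant primer region; full probe sequence given). Purified or IVT nuclear receptor:RXRα heterodimers (3:1 NR:RXRα, mostly 270:90 nM) or homodimers were incubated for 1 h in PBS with 2% milk and no ligand, then detected with Alexa488 antibodies. Fluorescence from o1-orientation probes (~5 replicates averaged) was converted to z-scores against 500 random hg19 background probes. Variable regions are seed direct-repeat (DR0–DR5) sites, all their single-nucleotide variants and half-site ablations.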
row,Sequence,PBM binding z-score
1,CGAACTAGGTCAAGGACAATGAATCTCCGCACGC,1.49
2,TTACCAAGGTGCAGGTCGTTGATCCCTCTGTAGA,0.558
3,CAAACTAGGTCACAGAGGTGAAAGTCCGTGCGTA,5.99
4,GCTCGGTGGACAAGGTCAGAGCTTTGTCCGTAGA,1.48
5,ATCTCGAGGTAAGACTCAGTTCAGTGAAGAACGC,0.704
6,CAAACTAGGTCACCCGAAGGTCAAAGTCCGCATG,5.75
7,GATACATGGTCAAGGCCAGAGTACGCGTATTGAT,-0.256
8,TCTCAAAGTTCAAAGGTAACGTAAGTATCCACAC,4.93
9,CCTTACGGTTCACGAGGTTATAGCACGACGAGCG,4.12
10,AGAATGAGGTTACCAAAGATCAGGGGAACGCTTG,1.49
11,TTACCAAGGTGAAAGGTCGTTGGTGCACGCCTTG,3.5
12,ACCATTAGTTGACTTAGGGCAACCGATACGACGC,0.475
13,TGTCAAAGTTCAAAGGTAAGGTAAGTATCCACAC,4.95
14,TCATATAGGTAAATAGGTGAAAGTCCGTAAGTTA,1.25
15,TCTCGGAGGACACGAAGGTCATAGCTTTCCAGAG,4.04
16,ATCTCTAGGTAAGACTCAGTTCTGTGAAGAACGC,0.069
17,GAAGACAGGTGAAACGCAGGTAACTCAGGGTGGC,-0.438
18,TCTGCTAGGTCAGTTGGTCAGCTGACGAGCTGCC,-0.0967
19,CCTACTGGGCCAAAAAGGGCATTGATGCCGATAA,1.01
20,ACTAGCAGCCCAAGGGTCACTCAAGATTAGTCCG,2.6

row,Sequence,PBM binding z-score
1,TTACCAATGTGAAAGGTCGTTGATGCACGCCTTG,2.08
2,CAGCCTAGGTCAGGGACAGTATAGGAGGAACGTT,0.484
3,TCTGCTAGGTGAGTTGGTCAGCTAACGAGCTGCC,-0.769
4,ACAGACAGGTGAGTGAAGGTAAATCAGCTGGACG,-0.406
5,AGTCAAAGTTCACTAGGTAACGTAAGATTCAGCT,3.83
6,TCAATTAGTTGAAGGGCAACCGACGAGTCCGTTT,0.667
7,CGAACTAGGTCAGAACAGCACAGTGAAGGATGAT,0.261
8,GTTAGCAGGCCATTTGGGTCACTCAATGACGGGC,0.985
9,ATCTGTAGGTAAAGTTCAGTGAAAGATCGATAGA,1.24
10,TCATATAGGTAATACTGGTGAAAGTCGGCATCTA,0.963
11,CAAACTAGGTGAAAGGTCAAAGTCGAGCCAACCA,5.23
12,TCATATAAGTAAATGCTAGGTGAAAGTCCGATCT,0.889
13,CGAAAGAGGGCATGAGTTGATAGCAAATGCCGAT,1.22
14,CGTCCAAGGTCAAGGTCAGTGGAAGAGACTCGAA,4.89
15,CCTACTGGGCCAAATGTCATTGATTCCAATGCTC,0.0339
16,ATCTCTACGTAAAGTTCAGTGAAAGATCGATAGA,1.67
17,CCGACTCGGGCAAGGTTACCATAACGCACAGCCA,-0.103
18,GCTTGTAGATCAAGGTTATGAAAGACTAAGCTAA,0.325
19,TCTATTAGTGGATTAGGGCAACCGAAACAGCGGA,0.547
20,CGAACGAGGGCATGAGTTGATAGAAAATGCCGAT,1.29
